Here are results for 20 molecules from PubChem BioAssay (Tox21).

The source made the active and inactive calls. Unless noted, calls come from the whole dose curve; as a rule, active = well fitted curve in the direction sought with a large enough effect in the repeat runs; inconclusive = weak or mixed curves; inactive = flat fitted curve, though single readings scatter.

The nature of experiment [1]: qHTS assay to test for compound auto fluorescence at 535 nm (green) in HEK293 cells (AID 720680). (In qHTS, concentration-response curves come from the screen itself.)
Experiment [2] can be described thus: qHTS assay to test for compound auto fluorescence at 460 nm (blue) in HEK293 cell free culture (AID 720681). The method, boiled down: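 Compounds were added to cell-free DMEM with 10% FBS and fluorescence read directly. The blue channel used 405 nm excitation and 460 nm emission, with triamterene as the reference fluorophore.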
Experiment [3] in a line: qHTS assay to test for compound auto fluorescence at 535 nm (green) in HEK293 cell free culture (AID 720682). In a few lines:
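Read-out: 485/535 nm fluorescence intensity, calibrated against fluorescein. Medium only (DMEM + 10% FBS, no cells); test compound or DMSO vehicle added by pintool before plate reading.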

Experiment [4] is described as follows: qHTS assay to test for compound auto fluorescence at 590 nm (red) in HEK293 cell free culture (AID 720683). In a few lines:
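Cell-free wells of DMEM with 10% FBS received compound, and intrinsic fluorescence was read at excitation/emission 540/590 nm. Values expressed as equivalence to Rose Bengal sodium.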

Experiment [5] in a line: qHTS assay to test for compound auto fluorescence at 590 nm (red) in HepG2 cell free culture (AID 720684). In a few lines:
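Compound was pinned into wells holding MEM with 10% FBS and no cells, and red fluorescence was read at Ex/Em 540/590 nm. Signal is expressed as auto fluorescence equivalency relative to Rose Bengal sodium.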

Experiment [6] in a line: qHTS assay to test for compound auto fluorescence at 460 nm (blue) in HepG2 cell free culture (AID 720685). In a few lines:
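Compound (23 nL) or DMSO pinned into cell-free MEM with 10% FBS; blue fluorescence read at 405/460 nm excitation/emission, expressed as auto-fluorescence equivalency to triamterene.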

Experiment [7] can be described thus: qHTS assay to test for compound auto fluorescence at 535 nm (green) in HepG2 cell free culture (AID 720686).
Experiment [8] can be described thus: qHTS assay to test for compound auto fluorescence at 460 nm (blue) in HepG2 cells (AID 720687). The method, boiled down: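 HepG2 cells in MEM with 10% FBS, attached overnight at 37 C, were exposed to compound or DMSO for 1 hr at 37 C, 5% CO2. Blue fluorescence was read at 405/460 nm, with triamterene as reference fluorophore.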
In experiment [9] the target is Glucocorticoid receptor (Homo sapiens) (UniProt P04150). The experiment can be described thus: qHTS assay to identify small molecule agonists of the glucocorticoid receptor (GR) signaling pathway (AID 720691; active = well fitted activation curve with a large enough effect in the signal ratio in the repeat runs, not every such curve was filed as active; inconclusive = weak or mixed curves, or effect the other way; inactive = no such curve, though single readings can be large or run the other way; the % refers to the signal ratio; note: potency is the fitted concentration of half-maximal effect). Conditions: GR-bla HeLa, beta-lactamase reporter ratio, 18 h; activation: at 62.4 µM (top of the series). The method, boiled down:
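Beta-lactamase reporter activity, read as fluorescence intensity, was measured in GR-bla HeLa cells exposed to compounds for 18 h at 37 C and then loaded with LiveBLAzer B/G FRET substrate for 2 h at room temperature.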

Experiment [10] has the same target. Nature of the experiment: qHTS assay to identify small molecule antagonists of the glucocorticoid receptor (GR) signaling pathway (AID 720692; active = well fitted inhibition curve with a large enough effect in the signal ratio in the repeat runs, not every such curve was filed as active; inconclusive = weak or mixed curves, or effect the other way; inactive = no such curve, though single readings can be large or run the other way; the % refers to the signal ratio; note: potency is the fitted concentration of half-maximal effect). The method, boiled down: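 Fluorescence from cleaved LiveBLAzer B/G FRET substrate reports GRE-driven beta-lactamase in HeLa cells; compounds are tested against 5 nM dexamethasone (final) over 18 h at 37 C, substrate incubation 2 h at room temperature.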

Chain of Glucocorticoid receptor (Homo sapiens) (P04150 whole entry, looked up): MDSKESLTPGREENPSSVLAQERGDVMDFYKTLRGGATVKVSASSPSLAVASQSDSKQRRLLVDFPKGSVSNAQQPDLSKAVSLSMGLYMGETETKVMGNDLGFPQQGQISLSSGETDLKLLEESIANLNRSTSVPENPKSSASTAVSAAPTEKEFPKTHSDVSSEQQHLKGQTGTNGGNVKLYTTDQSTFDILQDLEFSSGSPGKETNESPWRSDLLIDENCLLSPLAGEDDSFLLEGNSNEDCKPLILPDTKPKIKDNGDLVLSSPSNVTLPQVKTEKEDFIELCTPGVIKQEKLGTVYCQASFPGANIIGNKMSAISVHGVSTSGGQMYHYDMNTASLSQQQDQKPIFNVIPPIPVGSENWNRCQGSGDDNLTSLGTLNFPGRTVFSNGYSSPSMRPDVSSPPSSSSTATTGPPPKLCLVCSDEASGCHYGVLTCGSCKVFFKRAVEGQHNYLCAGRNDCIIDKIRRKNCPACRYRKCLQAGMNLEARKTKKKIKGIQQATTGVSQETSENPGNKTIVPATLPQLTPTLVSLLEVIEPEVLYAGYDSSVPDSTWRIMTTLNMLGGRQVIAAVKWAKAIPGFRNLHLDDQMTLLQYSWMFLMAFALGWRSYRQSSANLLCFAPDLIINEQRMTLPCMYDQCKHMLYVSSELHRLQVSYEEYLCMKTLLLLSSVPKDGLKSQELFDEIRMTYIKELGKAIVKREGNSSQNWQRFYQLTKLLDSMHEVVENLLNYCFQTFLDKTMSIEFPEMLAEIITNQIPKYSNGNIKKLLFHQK

`C=CCN1CCCC1CNC(=O)c1cc(S(N)(=O)=O)cc(OC)c1OC` (stereo not given): the Potency result in experiment [1], in experiment [2], in experiment [3], in [4], in experiment [5] and in experiment [7] was “inactive” throughout. In addition, the Potency entry in [9] and in [10] was “inactive” each time. Also, the result in experiment [6] and in experiment [8] was inactive.

With `O=P(O)(O)OC(Cn1cncn1)(Cn1cncn1)c1ccc(F)cc1F`, the Potency result in experiment [1], in experiment [2], in experiment [3], in experiment [4], in [5] and in experiment [7] was “inactive” each time. The Potency entry in experiment [9] and in experiment [10] was “inactive” each time. Besides, the result in experiment [6] and in [8] was inactive.

As for `C[C@@H]1CCC2[C@@H](C)[C@@H](O)O[C@@H]3O[C@@]4(C)CC[C@@H]1[C@@]23OO4` (stereo not given in full), the Potency result in experiment [1], in experiment [2], in experiment [3], in experiment [4], in [5] and in [7] was “inactive” in each case. Besides, the Potency result in experiment [9] and in experiment [10] was “inactive” each time. Moreover, the molecule was classed as inactive in [6] and in experiment [8].

With `O=C(Nc1ccc(O)cc1)c1ccccc1O`, the Potency result in experiment [1], in experiment [2], in [3], in [4], in experiment [5] and in experiment [7] was “inactive” throughout. Also, the Potency result in [9] and in experiment [10] was “inactive” throughout. For the same molecule, the molecule was called inactive in experiment [6] and in [8].

For the molecule `OC[C@H]1O[C@@H](O[C@H]2[C@H](O)[C@@H](O)[C@H](O)O[C@@H]2CO)[C@H](O)[C@@H](O)[C@@H]1O`, the Potency entry in experiment [1], in experiment [2], in [3], in [4], in experiment [5] and in [7] was “inactive” in each case. Further, the Potency result in experiment [9] and in experiment [10] was “inactive” in each case. Moreover, the result in [6] and in experiment [8] was inactive.

Take `O=C(OC[C@H]1O[C@](O)(COC(=O)c2cccnc2)[C@@H](OC(=O)c2cccnc2)[C@@H]1OC(=O)c1cccnc1)c1cccnc1`: the Potency result in experiment [1], in [2], in experiment [3], in experiment [4], in experiment [5] and in experiment [7] was “inactive” in each case. For the same molecule, the Potency result in experiment [9] and in experiment [10] was “inactive” each time. In addition, the molecule was called inactive in experiment [6] and in [8].

In the case of `COc1ccc(CCNCC(O)COc2cccc(C)c2)cc1OC` (stereo not given), the Potency entry in experiment [1], in experiment [2], in [3], in experiment [4], in experiment [5] and in experiment [7] was “inactive” each time. For the same molecule, the Potency result in experiment [9] and in [10] was “inactive” in each case. The molecule was called inactive in [6] and in [8].

For the molecule `[O]=[Bi][O][Bi]=[O]`, the Potency entry in experiment [1], in experiment [2], in experiment [3], in [4], in [5] and in experiment [7] was “inactive” each time. Moreover, the Potency entry in experiment [9] was “inactive”. The call in experiment [6] and in experiment [8] was inactive.

As to `Cc1cc(C(=O)NNCc2ccccc2)no1`, the Potency entry in experiment [1], in [2], in [3], in experiment [4], in experiment [5] and in [7] was “inactive” throughout. For the same molecule, in experiment [9], the Potency result was “inactive”. Also, the molecule was classed as inactive in experiment [6] and in [8].

Take `CC1=C[C@H](O)CC(C)(C)[C@H]1/C=C/C(C)=C/C=C/C(C)=C/C=C/C=C(C)/C=C/C=C(C)/C=C/C1=C(C)C[C@@H](O)CC1(C)C`: the Potency result in experiment [1], in experiment [2], in experiment [3], in [4], in experiment [5] and in experiment [7] was “inactive” throughout. Besides, the Potency entry in [9] is “inactive”. For the same molecule, the molecule was classed as inactive in experiment [6] and in [8]. In addition, the Potency in experiment [10] was 23900 nM (active).

`CC(=O)OCC(=O)[C@@]1(O)[C@H](C)C[C@H]2[C@@H]3C[C@H](F)C4=CC(=O)C=C[C@]4(C)[C@H]3[C@@H](O)C[C@@]21C`: the Potency entry in [1], in experiment [2], in experiment [3], in experiment [4], in experiment [5] and in experiment [7] was “inactive” each time. In addition, the molecule was called inactive in [6] and in experiment [8]. In [9], the Potency is 26.8 nM [inconclusive] (active).

Consider `NNc1nnc(Cc2ccncc2)c2ccccc12`, for which the Potency entry in experiment [1], in experiment [2], in experiment [3], in experiment [4], in experiment [5] and in [7] was “inactive” each time. Besides, the Potency entry in experiment [9] and in experiment [10] was “inactive” throughout. Also, the result in experiment [6] and in experiment [8] was inactive.

As to `CC(C)(C)NCC(O)c1ccc(O)c(CO)n1` (stereo not given), the Potency entry in experiment [1], in [2], in experiment [3], in experiment [4], in [5] and in experiment [7] was “inactive” throughout. For the same molecule, the Potency entry in experiment [9] and in experiment [10] was “inactive” throughout. The outcome in experiment [6] and in experiment [8] was inactive.

Turning to `COc1cc(/C=C/C(=O)N2CCN(CC(=O)N3CCCC3)CC2)cc(OC)c1OC`, the Potency entry in experiment [1], in experiment [2], in experiment [3], in experiment [4], in [5] and in experiment [7] was “inactive” each time. Further, in [9], the Potency entry was “inactive”. The molecule was classed as inactive in experiment [6] and in experiment [8].

As for `O=S(=O)(O)Oc1ccc(C(c2ccc(OS(=O)(=O)O)cc2)c2ccccn2)cc1`, the Potency result in experiment [1], in [2], in experiment [3], in experiment [4], in [5] and in experiment [7] was “inactive” throughout. The Potency result in [9] and in experiment [10] was “inactive” each time. Further, the molecule was called inactive in experiment [6] and in experiment [8].

Take `CC(C)(S)[C@@H](N)C(=O)O`: the Potency result in [1], in experiment [2], in [3], in experiment [4], in experiment [5] and in experiment [7] was “inactive” in each case. For the same molecule, the Potency entry in experiment [9] and in [10] was “inactive” in each case. In addition, the molecule was classed as inactive in experiment [6] and in experiment [8].

Take `CCOC(=O)[C@@H](N)CS`: the Potency result in [1], in experiment [2], in [3], in [4], in experiment [5] and in experiment [7] was “inactive” in each case. For the same molecule, the Potency entry in [9] and in [10] was “inactive” in each case. For the same molecule, the result in [6] and in experiment [8] was inactive.

As to `CCCCCCCCCCCCCCCCCC(=O)OCCO`, the Potency result in [1], in [2], in experiment [3], in [4], in experiment [5] and in experiment [7] was “inactive” throughout. The Potency result in experiment [9] and in experiment [10] was “inactive” throughout. Further, the outcome in experiment [6] and in experiment [8] was inactive.

In the case of `C[C@]12CCC(=O)C=C1CC[C@@H]1[C@@H]2[C@@H](O)C[C@@]2(C)[C@H]1CC[C@]2(O)C(=O)COP(=O)(O)O`, the Potency entry in experiment [1], in experiment [2], in experiment [3], in experiment [4], in experiment [5] and in [7] was “inactive” in each case. Also, the molecule was classed as inactive in experiment [6] and in experiment [8]. In addition, the Potency in experiment [9] is 674 nM [inconclusive] (active).

Regarding `COc1ccc(CNCC(O)COc2ccc3[nH]c(=O)ccc3c2)cc1OC` (stereo not given), the Potency entry in [1], in experiment [2], in [3], in [4], in experiment [5] and in [7] was “inactive” each time. Further, the Potency result in experiment [9] and in experiment [10] was “inactive” throughout. For the same molecule, the molecule was called inactive in experiment [6] and in experiment [8].
